The full list was thinned out, with hits kept by preference.
Tb PYK inh: T. brucei pyruvate kinase inhibition | Q57TT1 | TbPYK enzyme, Kinase-Glo Plus ATP luminescence, 45 min | Potency, µM (series often up to 76.8 µM), inactives show at the top dose activity, negative = inhibition, most hits filed as inhibitors | hit rate 0.12% among 410,000; note: potency is the fitted concentration of half-maximal effect; % is set by controls: 0 for no effect and ±100 for the full control effect; nearly all actives have a fitted effect of over 50% in size
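Luminescence from Kinase-Glo Plus, added after a 45-minute room-temperature reaction, served as the end-point read-out. The enzyme and substrate were preincubated with compound before ADP (130 uM final) initiated turnover. Concentration-effect curves came from normalized qHTS data.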
LmPK inhibitor: blocks Leishmania mexicana pyruvate kinase activity; Q27686; purified LmPK, Kinase-Glo ATP luminescence, 1 h; Potency, µM (series often up to 57.5 µM), for inactives: at the top dose activity change, negative = inhibition, hits mostly inhibitors; hit rate 0.37% among 290,000; AID 1721; note: potency is the fitted concentration of half-maximal effect; % is set by controls: 0 for no effect and ±100 for the full control effect
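qHTS format; LmPK 0.1 nM; substrates PEP 0.5 mM and ADP 0.1 mM. One-hour room-temperature incubation, then coupled luciferase luminescence; 0.5 nM enzyme wells mark activation.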
Sm TGR block: inhibitors of Schistosoma mansoni thioredoxin glutathione reductase | AID 485364 | Q962Y6 | Potency, µM (series often up to 114 µM), for the others: at the highest dose activity change, negative = inhibition, usual class: inhibitors | purified TGR, DTNB reduction, TNB absorbance 405 nm | hit rate 3% among 360,000; note: potency is the fitted concentration of half-maximal effect; % is set by controls: 0 for no effect and ±100 for the full control effect; nearly all actives have a fitted effect of over 60% in size
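First, TGR (20 nM dispensed) and NADPH were mixed with compound. Second, a 15 min room-temperature incubation followed. Third, further NADPH and then DTNB were added to start the reaction. Finally, TNB absorbance was monitored kinetically.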
FBPA Giardia inh: inhibitors of Giardia lamblia fructose-1,6-bisphosphate aldolase. purified Giardia FBPA. AID 2451. Potency, µM (series often up to 59.6 µM), inactives show at the top dose activity, negative = inhibition, hits mostly inhibitors. hit rate 0.71% among 290,000; note: potency is the fitted concentration of half-maximal effect; % is set by controls: 0 for no effect and ±100 for the full control effect; nearly all actives have a fitted effect of over 55% in size
Target sequence (A8B2U2 whole entry, looked up): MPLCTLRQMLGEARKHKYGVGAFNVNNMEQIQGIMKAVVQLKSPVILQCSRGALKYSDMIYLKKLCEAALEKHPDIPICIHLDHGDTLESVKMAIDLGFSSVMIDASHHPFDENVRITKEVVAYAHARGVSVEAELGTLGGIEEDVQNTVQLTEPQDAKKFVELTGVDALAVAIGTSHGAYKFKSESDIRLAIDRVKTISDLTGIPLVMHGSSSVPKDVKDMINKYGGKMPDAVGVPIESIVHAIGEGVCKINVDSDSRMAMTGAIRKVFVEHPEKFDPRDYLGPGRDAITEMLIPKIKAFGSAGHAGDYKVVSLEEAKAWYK
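40 nM FBPA preincubated 10 min at RT with compound (up to 57.5 uM final), then substrate plus GAPDH/TPI/NAD/arsenate coupling and diaphorase/resazurin added. Fluorescence read after 20 min at RT, 525/598 nm.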
CHX counter: counter-screen for Shiga toxin inhibitors: cycloheximide protein synthesis inhibition. cell reporter, cycloheximide protein synthesis inhibition counterscreen. max response, %. hit rate 12% among 300,000. AID 2314; in the data active = max response mostly above about 13%, no sharp cut-off; inactive = mostly below about 14%; note: read at 38.3 µM for the half of the compounds with a filed dose; 0% is about no effect
Shiga toxin inh: inhibitors of Shiga toxin in Vero cells. inhibition, % at 38.7 µM. hit rate 9.2% among 290,000. Vero cells, Shiga toxin protein synthesis inhibition reporter. AID 2315; in the data active = inhibition mostly above about 28%, no sharp cut-off; inactive = mostly below about 43%; note: 0% is about no effect
Starred values were filed as active, the others as inactive; [ ] = remark or other dose. Unless noted, calls come from the whole dose curve; as a rule, active = well fitted curve in the direction sought with a large enough effect; inconclusive = small, poorly fitted or top-dose-only effect, or another doubt; inactive = no such curve, though single readings can be large; an effect the other way counts as inactive or inconclusive.

How did COc1ccccc1NC(=O)c1ccc(NC(=O)COC(=O)C(C)C)cc1 do in these assays?
Tb PYK inh: -1.0%; LmPK inhibitor: -2.5%; Sm TGR block: 31.6µM*; FBPA Giardia inh: -0.6%; CHX counter: 8.6; Shiga toxin inh: -2.1

Results for COCCCN(C(=O)Cc1ccc(S(=O)(=O)N2CCOCC2)s1)c1c(N)n(Cc2ccccc2)c(=O)[nH]c1=O ?
Tb PYK inh: 2.8%

Results for Cn1nc(NC(=O)C(F)(F)F)c2ncc(-c3ccc(Cl)cc3)nc21 ?
Tb PYK inh: 1.0%; LmPK inhibitor: 0.3%; Sm TGR block: 2.0%; FBPA Giardia inh: 6.4%; CHX counter: 41.2*; Shiga toxin inh: 67.8*

How did Cc1ccc2nc(N(Cc3cccnc3)C(=O)c3ccco3)sc2c1 do in these assays?
Tb PYK inh: -6.6%; Sm TGR block: 3.9%

What do the screens show for `COC(=O)c1ccccc1NC(=O)Cn1c(=O)n(CCCC(=O)NCCc2ccc(OC)c(OC)c2)c(=O)c2ccccc21`?
Tb PYK inh: 2.3%; Sm TGR block: inconclusive

Results for COc1ccc(-c2noc(C3CCCN(C(=O)c4ccc(F)cc4)C3)n2)cc1 (configuration not stated) ?
Tb PYK inh: 3.6%; LmPK inhibitor: 2.4%; Sm TGR block: -21.9%; FBPA Giardia inh: -1.0%; CHX counter: 26.1*; Shiga toxin inh: 70.9

Results for C/C(=N\NC(=O)CSc1nc2ccccc2o1)c1ccc(O)cc1 ?
Tb PYK inh: -12.2%; LmPK inhibitor: 3.0%; Sm TGR block: -10.5%; FBPA Giardia inh: -3.9%; CHX counter: 44.7*; Shiga toxin inh: 113.8*

How did CC(=O)Nc1nnc(SCc2ccc(F)cc2)s1 do in these assays?
Tb PYK inh: 2.7%; LmPK inhibitor: 3.6%; Sm TGR block: 13.6%; CHX counter: 39.0*; Shiga toxin inh: 23.1

What do the screens show for `Fc1ccc(Cn2nnc(-c3ccc(CN4CCOCC4)cc3)n2)cc1`?
Tb PYK inh: 0.7%; LmPK inhibitor: -6.0%; Sm TGR block: -21.7%; FBPA Giardia inh: 3.3%; CHX counter: 9.2; Shiga toxin inh: 11.2

How did CCOc1ccc(-n2cc(C(=O)Nc3ccccc3OCC)c3cc(OC)c(OC)cc3c2=O)cc1 do in these assays?
Tb PYK inh: 1.8%; Sm TGR block: -1.6%

Results for O=C(c1ccco1)N1CCN(c2ncnc3c2[nH]c2ccc(Cl)cc23)CC1 ?
LmPK inhibitor: -1.3%; Sm TGR block: 50.1µM*; FBPA Giardia inh: -2.2%; CHX counter: 5.6; Shiga toxin inh: 6.2

What do the screens show for `N#Cc1ccc(CN2CC3(CCN(C(=O)c4cccc(F)c4)CC3)C2)cc1`?
Tb PYK inh: 4.8%; FBPA Giardia inh: -2.0%

What do the screens show for `CC(=O)Nc1ccc(C(=O)N/N=C/C2CC3C=CC2C3)cc1` (configuration not stated)?
Tb PYK inh: -6.2%; LmPK inhibitor: -0.4%; Sm TGR block: 63.2%; FBPA Giardia inh: -5.3%; CHX counter: 11.7; Shiga toxin inh: -2.3

How did COc1ccccc1/C=C/C(C)=O do in these assays?
Tb PYK inh: -4.4%; LmPK inhibitor: -1.9%; Sm TGR block: -7.7%; FBPA Giardia inh: 1.4%; CHX counter: -1.0; Shiga toxin inh: 1.5

What do the screens show for `CC(C)OC(=O)CSc1nc2ccccc2s1`?
Tb PYK inh: 11.7%; LmPK inhibitor: -14.7%; Sm TGR block: 7.1%; FBPA Giardia inh: -2.8%; CHX counter: 48.9*; Shiga toxin inh: 63.6*

Results for CNc1ccc(Br)cc(C(=O)/C=C/c2cccc(OC)c2OC)c1=O ?
LmPK inhibitor: -0.5%; Sm TGR block: 7.08µM*; FBPA Giardia inh: inconclusive; CHX counter: -1.9; Shiga toxin inh: 4.5

How did COc1ccc(COC(=O)N/N=C2/C[C@@H](O)[C@@H](O)[C@@H]3[C@H]4C(=O)N(c5ccc(F)cc5F)C(=O)[C@@H]4CC[C@H]23)cc1 do in these assays?
FBPA Giardia inh: -4.5%[12.9 µM]

What do the screens show for `Cc1cccc(Nc2nnc(SCC(=O)Nc3cccnc3Cl)s2)c1`?
Tb PYK inh: 2.2%; LmPK inhibitor: -6.2%; Sm TGR block: -1.1%; FBPA Giardia inh: -0.2%; CHX counter: 27.0*; Shiga toxin inh: 25.0

Screening results: PubChem BioAssay, National Center for Advancing Translational Sciences (NCATS)
